Our source for the outcome values is PubChem BioAssay AID1117291 (Broad Institute, 2014).

The test in a line: HepG2 cell cytotoxicity, dose response, cytotoxicity control, CellTiter-Glo luminescence, dry powder, set 20 (AID 1117291).

Structures are written as SMILES. Potency and affinity values are given separately. Results filed as inconclusive are left out. A call without a number means that no potency is given here. Active and inactive are the calls of the source.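 Rule for the calls: active = compound whose fitted half-maximal potency lies at or below double its highest tested dose in every test; inconclusive = tests disagree, or a flat partial loss, or a poor fit; inactive = every test inactive.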

Consider `COc1ccc(C(=O)Nc2ccccc2N2CCCCC2)cc1S(=O)(=O)O`, for which the compound was called inactive.
Regarding `CC(=O)N1CCN(C(=O)C(C)(C)NC(=O)Nc2ccc(C)cc2)CC1`, the call was inactive.
As to `CC(=O)N1CCN(C(=O)C2(NC(=O)NCCc3ccccc3)CCCCC2)CC1`, the call was inactive.
Turning to `Cc1ccc(NC(=O)NC2(C(=O)N3CCN(c4ccccc4)CC3)CCCCC2)cc1`, the outcome was inactive.
Regarding `O=C(Nc1cc(C(F)(F)F)ccc1N1CCCCC1)c1ccc(S(=O)(=O)O)cc1`, the compound was called inactive.
Take `COc1ccc(C(=O)Nc2cc(C(F)(F)F)ccc2N2CCCC2)cc1S(=O)(=O)O`: the compound was classed as inactive.
`CC(=O)N1CCN(C(=O)C2(NC(=O)Nc3ccc(C(C)C)cc3)CCCC2)CC1`: the result was inactive.
Take `N#Cc1ccc(S(=O)(=O)Nc2cc(C(F)(F)F)ccc2N2CCCCC2)cc1`: the compound was classed as inactive.
Consider `CC(=O)N1CCN(C(=O)[C@@H]2CCN2C(=O)Nc2ccc(C)cc2)CC1`, for which the call was inactive.
Under `CC(=O)N1CCN(C(=O)C2(NC(=O)Nc3cccc(C(F)(F)F)c3)CCCCC2)CC1` stands “inactive”; under `O=S(=O)(Nc1cc(C(F)(F)F)ccc1N1CCCCC1)c1ccc(-c2ccccc2)cc1`, “inactive”; under `CC(=O)N1CCN(C(=O)CNC(=O)Nc2ccc(C)cc2)CC1`, “inactive”.
The entry for `CC(=O)N1CCN(C(=O)C2(NC(=O)Nc3ccccc3)CCCC2)CC1` is “inactive”.
Under `O=S(=O)(O)c1ccc(N2N=C(c3ccccc3)CC2c2ccccc2)cc1` (configuration not stated) stands “inactive”; under `CC(=O)N1CCN(C(=O)C2(NC(=O)Nc3ccccc3F)CCCCC2)CC1`, “inactive”.
Consider `COc1ccc(C(=O)O)cc1S(=O)(=O)Nc1cc(C(F)(F)F)ccc1N(C)C`, for which the compound was classed as inactive.
As to `COc1ccc(C2=NN(c3ccc(C(=O)O)cc3)C(c3ccc(OC)c(OC)c3)C2)cc1` (configuration not stated), the outcome was inactive.
As for `COc1ccc(C(=O)O)cc1S(=O)(=O)Nc1cc(C(F)(F)F)ccc1N1CCCCC1`, the compound was classed as inactive.
The entry for `CC(=O)N1CCN(C(=O)C2(NC(=O)Nc3ccc(F)cc3)CCCCC2)CC1` is “inactive”.
Consider `CC(=O)N1CCN(C(=O)C2CCCN2C(=O)Nc2ccc(C)cc2)CC1` (configuration not stated), for which the outcome was inactive.
For `CC(=O)N1CCN(C(=O)C2(NC(=O)NC(C)(C)C)CCCCC2)CC1`, the compound was classed as inactive.
Take `NC(=NCCc1c[nH]c2ccccc12)NS(=O)(=O)c1cc(F)ccc1F`: the call was inactive.
